# IL-1B inflam inh: inflammasome signaling inhibition, IL-1 beta readout | THP-1 LPS/ATP IL-1B secretion, AlphaLISA, 16 h; stronger effect = lower value | activity change, % at 57.5 µM | hit rate 4.7% among 360,000 | AID 743279; in the data active = activity change below about -50%; inconclusive = mostly about -30% to -49%; also: % is scaled to controls: 0 for no effect and ±100 for the full control effect
#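 Secreted IL-1B measured by AlphaLISA bead assay after 16 h compound exposure of THP-1 cells; compounds (final up to 57.5 uM) added 1 h before LPS (250 ng/mL) and ATP (1.25 mM) stimulation; lower signal means less secretion.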
# TDP1 cell CPT: DT40-hTDP1 cell growth loss with CPT. chicken DT40 Tdp1-/-;hTDP1 cells + 20 nM CPT, ATP luminescence, 48 h. Potency, µM (highest dose often 46.2 µM), without a hit: at the highest dose activity change, negative = growth inhibition, actives largely listed as inhibitors. hit rate 12% among 420,000; also: potency is read from the fitted curve at half-maximal effect; % is scaled to controls: 0 for no effect and ±100 for the full control effect; nearly all actives have a fitted effect of over 55% in size
#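 Chicken DT40 Tdp1-/- cells stably complemented with human TDP1 were seeded at 400 cells/well in medium containing 20 nM camptothecin, exposed to pin-transferred compounds, and grown at 37 °C for at least 48 hr. Viability was read as ATP luminescence.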
# D3 antag: D3 dopamine receptor (human) antagonism. hit rate 2.5% among 360,000. max response, negative = inhibition, %. P35462. D3R cells, DiscoveRx beta-arrestin luminescence, antagonist mode; stronger effect = lower value; in the data active = max response below about -50%; inconclusive = no clear call, values can overlap the other calls; also: % is scaled to controls: 0 for no effect and ±100 for the full control effect
# Target sequence (P35462 whole entry, looked up): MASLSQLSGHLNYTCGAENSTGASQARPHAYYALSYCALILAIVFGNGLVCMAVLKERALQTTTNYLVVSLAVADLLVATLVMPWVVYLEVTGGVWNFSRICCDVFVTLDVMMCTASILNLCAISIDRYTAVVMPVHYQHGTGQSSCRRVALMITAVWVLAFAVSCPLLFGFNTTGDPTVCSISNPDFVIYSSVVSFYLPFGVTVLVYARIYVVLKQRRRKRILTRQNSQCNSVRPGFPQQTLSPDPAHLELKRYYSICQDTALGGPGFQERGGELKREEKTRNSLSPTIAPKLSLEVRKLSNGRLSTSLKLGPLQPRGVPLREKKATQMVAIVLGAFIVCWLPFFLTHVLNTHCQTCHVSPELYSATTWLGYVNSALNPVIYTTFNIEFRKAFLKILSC
#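 Cells expressing the human receptor were seeded at 1500 cells/well, incubated overnight at 37 degrees C in 5% CO2, then exposed to library compounds with dopamine controls for 90 minutes at 37 degrees C before luminescent detection.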
# ClpP mod: qHTS Assay for Activators of ClpP | ATP-dependent Clp protease proteolytic subunit (Bacillus subtilis (strain 168)), P80244 | purified B. subtilis ClpP, FRET peptide cleavage, 20 min | Potency, µM (doses to about 57.5 µM), for inactives: at the highest dose activity change, negative = active | hit rate 1.9% among 340,000; active = well fitted falling curve with a large enough effect; inconclusive = small, poorly fitted or top-dose-only effect; inactive = no such curve, though single readings can be large or run the other way; also: potency is read from the fitted curve at half-maximal effect; the source files actives as falling curves though it sought activators and does not explain the sign; nearly all actives have a fitted effect of over 65% in size
#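 FRET quenching reversal measured ClpP activation: 10 microg/mL B. subtilis ClpP at pH 8 with the FRET-FV decapeptide, read at 430 nm after 320 nm excitation. The 20-min minus 0-min signal was scaled between DMSO/no-enzyme wells and ADEP (5.8 microM final).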
# D3 ag: agonists of human D3 dopamine receptor; D3R DiscoveRx beta-arrestin cells, luminescence, 90 min; max activation, %; hit rate 0.58% among 410,000; in the data active = max activation above about 30%; also: 0% is about no effect
#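 Agonist-mode cell screen: cells plated at 1500/well and incubated overnight at 37 °C, then exposed to library compounds for 90 min at 37 °C. Detection reagent was added for 30–60 min at room temperature, and luminescence was read.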
# DT40 TDP1 no CPT: qHTS for Inhibitors of human tyrosyl-DNA phosphodiesterase 1 (TDP1): qHTS in cells in absence of CPT | DT40 Tdp1-/- hTDP1 cells, no CPT, ATP luminescence, 48 h | Potency, µM (highest dose often 46.2 µM), for inactives: top-dose activity change, negative = growth inhibition, usual class: inhibitors | hit rate 15% among 420,000; also: potency is read from the fitted curve at half-maximal effect; % is scaled to controls: 0 for no effect and ±100 for the full control effect; nearly all actives have a fitted effect of over 55% in size
#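 Growth of hTDP1-complemented DT40 Tdp1-knockout cells is measured by ATP luminescence after at least 48 hr compound exposure at 37 °C, with DMSO substituting for the 20 nM CPT used in the parallel screen.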
# Active calls of the source: *; ? = inconclusive; . = no result given. This is a sample that favours compounds with a hit; in the whole collection about 21% have one here. Unless noted, calls follow the shape of the dose curve; as a rule, active = well fitted inhibition curve with a large enough effect; inconclusive = small, poorly fitted or top-dose-only effect; inactive = flat fitted curve, though single readings scatter.
SMILES,IL-1B inflam inh,TDP1 cell CPT,D3 antag,ClpP mod,D3 ag,DT40 TDP1 no CPT
CCCCn1c(SCc2nc(N)nc(Nc3ccccc3C)n2)nc2ccccc2c1=O,-28,?,63,-4%,-3,18µM*
Cc1cccc(/C=C2/C(=O)/C(=C/c3ccccc3C)C3CCC2N3C)c1 (centres undefined),-7,21µM*,0,0%,-4,18µM*
N#CC1=C(N)OC2=C(CC/C2=C\c2ccccc2Cl)C1c1ccccc1Cl (centres undefined),-68*,?,0,16%,-1,21µM*
Cc1cc(C(=O)N/N=C/c2c(C)nn(-c3ccccc3)c2C)n[nH]1,-13,0%,-13,.,17,-19%
CC1=Cc2ccccc2C(C#N)N1C(=O)c1ccccc1 (centres undefined),23,21µM*,-8,.,7,18µM*
Cc1cc(C)c(S(=O)(=O)Nc2cccc(-c3cn4ccccc4n3)c2)c(C)c1,.,18µM*,.,28µM*,7,29µM*
COc1ccc2[nH]c(C)c(C(=O)CN(C)CC3OCCO3)c2c1,11,-19%,8,3%,17,?
COc1ccc(C2c3c(n(C)c4ccccc34)C(=O)N2CC(=O)Nc2ccc(C)c(Cl)c2)cc1 (centres undefined),.,?,.,-25%,-10,?
Cc1ccc(C)c(SCC(=O)Nc2nnc(-c3ccccc3)o2)c1,9,?,15,0%,5,?
COc1ccc(S(=O)(=O)N2CCN(c3ccccc3OC)CC2)cc1,-15,?,5,3%,-2,?
COc1ccc(S(=O)(=O)N2CCc3ccccc32)cc1[N+](=O)[O-],-2,23µM*,4,-1%,1,?
COC(=O)c1cccc(Nc2nc(-c3cccnc3)nc3ccccc23)c1,-22,?,142,.,21,9.2µM*
COc1ccc(NS(=O)(=O)c2ccc(NC(=S)NC(=O)C(C)C)cc2)cc1,0,18µM*,9,1%,6,16µM*
Cc1ccccc1Cn1c(=O)n(CC2CCC(C(=O)N3CCC(C)CC3)CC2)c(=O)c2sccc21 (centres undefined),.,23µM*,.,-5%,7,16µM*
COC(=O)[C@H]1C[C@@H]1[C@H](N)c1ccccc1,19,0%,-14,0%,-28,-2%
COc1cccc(OC)c1-c1nn(-c2ncc(C(F)(F)F)cc2Cl)c(=O)o1,-22,?,-14,.,-4,?
C[C@H]1CN([C@@H](C)CO)S(=O)(=O)c2ccc(C#CC3CC3)cc2O[C@@H]1CN(C)S(C)(=O)=O,-4,-27%,2,0%,5,?
Clc1ccc(-c2ccc(CNCC3CCCO3)o2)cc1 (centres undefined),-77*,-27%,?,.,-17,?
CCCN1CCC(NC(=S)Nc2ccc(S(N)(=O)=O)cc2)CC1,19,2%,6,.,0,-5%
CCS(=O)(=O)N1CCC(C(=O)NCCc2ccccc2)CC1,5,1%,8,0%,11,-5%
CN(C(=O)CN1CCN(c2cc(-c3ccc(-c4ccccc4)cc3)ncn2)CC1)c1ccccc1,-15,23µM*,-5,-8%,-1,?
COC(=O)C1CC2(C(=O)OC)CC(C(=O)OC)(CC(C(=O)OC)C2=O)C1=O (centres undefined),-15,4%,0,1%,-2,-17%
COc1ccc(C(=O)N(c2c(C)cccc2C)C(COC(C)=O)COC(C)=O)cc1,21,?,-14,-1%,-3,?
COCCCNC(=S)NC(=O)c1ccc(C)cc1,0,0%,5,-4%,-7,18µM*
Cn1c(=O)n(Cc2ccccc2)c(=O)c2c1nc1n2CCCN1C1CCCCC1,25,-12%,-10,.,1,-17%

# Assay outcomes deposited in PubChem by National Center for Advancing Translational Sciences (NCATS).
